Results: PubChem BioAssay (Tox21)
Unmarked numbers belong to inactive results. Inconclusive results are not listed. Entries that show only a call come without a potency. Activity calls are given as the source filed them. Unless noted, calls follow the shape of the dose curve; as a rule, active = well fitted curve in the direction sought with a large enough effect in the repeat runs; inconclusive = weak or mixed curves; inactive = no such curve, though single readings can be large; an effect the other way counts as inactive or inconclusive.

Experiments:
[1] = A CellTox Green Cytotoxicity Assay to monitor cytotoxicity in HEK293 cells - 32 hour (AID 1224881); also: nearly all actives have a fitted effect of over 40% in size; also: potency is read from the fitted curve at half-maximal effect
Outline: (§1)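 Dead-cell fluorescence measured kinetically: asymmetric cyanine dye, HEK293, 600 cells/well, 5 h settle, 23 nL cpd/DMSO, 37 C, reads 0–40 h every 8 h.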

[2] = A CellTox Green Cytotoxicity Assay to monitor cytotoxicity in HepG2 cells - 0 hour (AID 1224882); also: nearly all actives have a fitted effect of over 35% in size
Outline: (§2)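 First, HepG2 cells (600/well) mixed with reagent were plated; second, after 5 h at 37 C they received compounds via pintool; third, fluorescence was measured at 0 h through 40 h at 8 h intervals.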

[3] = A CellTox Green Cytotoxicity Assay to monitor cytotoxicity in HEK293 cells - 8 hour (AID 1224884); also: nearly all actives have a fitted effect of over 35% in size
Outline: as §1

[4] = qHTS RealTime-Glo MT Cell Viability Assay in HepG2 cells - 16 hour (AID 1224885); also: nearly all actives have a fitted effect of over 50% in size
Outline: (§3)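 Viability was tracked continuously by NanoLuc luminescence from prosubstrate reduced by living HepG2 cells, at successive time points over 40 h of compound exposure. Cells with reagent were preincubated 5 h at 37 °C before compound addition.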

[5] = qHTS RealTime-Glo MT Cell Viability Assay in HEK293 cells - 24 hour (AID 1224886); also: top concentration of the series differs between compounds; nearly all actives have a fitted effect of over 50% in size
Outline: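 Viability tracked continuously by luminescence as live cells reduce a prosubstrate for NanoLuc; HEK293 cells preincubated 5 h, compound-treated at 37 C, and read at 0, 8, 16, 24, 32 and 40 h.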

[6] = qHTS RealTime-Glo MT Cell Viability Assay in HEK293 cells - 8 hour (AID 1224887); also: top concentration of the series differs between compounds; nearly all actives have a fitted effect of over 50% in size
Outline: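 600 HEK293 cells per well, dispensed already mixed with RealTime-Glo MT reagents. Compound dosing came 5 h later. The same wells were read for luminescence at 0, 8, 16, 24, 32 and 40 h of exposure at 37 C.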

[7] = A CellTox Green Cytotoxicity Assay to monitor cytotoxicity in HEK293 cells - 16 hour (AID 1224888); also: nearly all actives have a fitted effect of over 35% in size
Outline: as §1

[8] = qHTS RealTime-Glo MT Cell Viability Assay in HepG2 cells - 0 hour (AID 1224889); also: nearly all actives have a fitted effect of over 50% in size
Outline: as §3

[9] = A CellTox Green Cytotoxicity Assay to monitor cytotoxicity in HepG2 cells - 8 hour (AID 1224890); also: nearly all actives have a fitted effect of over 45% in size
Outline: as §2

[10] = qHTS assay to identify small molecule antagonists of the estrogen receptor alpha (ER-alpha) signaling pathway using the BG1 cell line in the presence of 0.1 nM 17-beta-estradiol - cell viability counter screen (AID 1259241); also: nearly all actives have a fitted effect of over 40% in size
Outline: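 Live-cell protease activity (CellTiter-Fluor fluorescence, 30 min) was read in the same wells after VM7Luc4E2 cells had been exposed to compounds with 0.1 nM 17beta-estradiol for 22 hr at 37C.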

[11] = qHTS assay to identify small molecule antagonists of the androgen receptor (AR) signaling pathway using the MDA cell line in the presence of 0.5 nM R1881 - cell viability counter screen (AID 1259242); also: nearly all actives have a fitted effect of over 45% in size
Outline: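 qHTS format. MDA-kb2 (MMTV-luc, AR/GR responsive) + cpd + 0.5 nM R1881 final, 16 hr 37C/0% CO2 → CellTiter-Fluor 30 min → fluorescence intensity.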

[12] = target: Estrogen receptor (Homo sapiens) (UniProt P03372); assay: qHTS assay to identify small molecule antagonists of the estrogen receptor alpha (ER-alpha) signaling pathway using the BG1 cell line in the presence of 0.1 nM 17-beta-estradiol (AID 1259244); also: nearly all actives have a fitted effect of over 50% in size
Outline: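 Reporter is a stably transfected luciferase under four estrogen responsive elements in VM7Luc4E2 cells expressing native full-length ER-alpha; inhibition of 0.1 nM (final) 17beta-estradiol-driven signal over 22 h is read by luminescence.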

[13] = qHTS assay to identify small molecule phospholipidosis (PLD) inducers (AID 1259344; active = well fitted curve in the direction sought with a large enough effect; an effect the other way counts as inactive or inconclusive)
Outline: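 Image-based: LipidTOX Red pit count/intensity per well and per cell; HepG2, 24 h compound at 37 C, PFA fixation, Hoechst counterstain.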

[14] = qHTS assay to identify small molecule HDAC inhibitors (AID 1259364);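 also: wild-type HCT-116 cells with endogenous class I/II HDAC activity; top concentration of the series differs between compounds; nearly all actives have a fitted effect of over 45% in size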
Outline: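 Quantitative high-throughput format: overnight-seeded HCT-116 cells got compounds for 2 hr at 37C; HDAC-Glo I/II reagent added, 30 min RT, luminescence measured.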

[15] = qHTS assay to identify small molecule HDAC inhibitors - cell viability counter screen (AID 1259365)
Outline: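 HCT-116 (wild type), 1,500 cells/well, overnight 37C/5% CO2; compound in DMSO 2hr; CellTiter-Glo 30min RT; luminescence read.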

[16] = qHTS assay to identify small molecule agonists of the sonic hedgehog signaling (Shh) pathway - cell viability counter screen (AID 1259366); also: nearly all actives have a fitted effect of over 50% in size; also: potency is read from the fitted curve at half-maximal effect
Outline: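 CellTiter-Fluor fluorescence read-out, 1 hr at 37C, added after 23hr compound exposure. Cells: 3T3 Gli1-Luc, an NIH/3T3 clone with stably integrated Gli1-Luc reporter, plated 4hr before compound.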

[17] = qHTS assay to identify small molecule agonists of the sonic hedgehog signaling (Shh) pathway (AID 1259368; calls by dose curve;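 also: NIH/3T3-derived 3T3Gli1-Luc cells carrying a stable Gli1-driven firefly luciferase reporter; series mostly up to about 92 µM; nearly all actives have a fitted effect of over 15% in size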)
Outline: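 Quantitative high-throughput format using a Gli1-driven firefly luciferase reporter line derived from NIH/3T3 cells. After a 24 hr compound treatment at 37 C and 5% CO2, luminescence reported Gli1 response element activity.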

[18] = A CellTox Green Cytotoxicity Assay to monitor cytotoxicity in HepG2 cells - 32 hour (AID 1224883); also: nearly all actives have a fitted effect of over 50% in size
Outline: as §2

[19] = qHTS assay to identify small molecule antagonists of the sonic hedgehog signaling (Shh) pathway - cell viability counter screen (AID 1259367); also: nearly all actives have a fitted effect of over 55% in size; also: potency is read from the fitted curve at half-maximal effect
Outline: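 Tox21 library chemicals were tested on a Gli1-Luc NIH/3T3 clone (2,000 cells/well) stimulated by conditioned medium; viability was quantified as fluorescence from CellTiter-Fluor reagent added at 23 hr.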

Estrogen receptor (Homo sapiens), sequence (P03372 whole entry, looked up): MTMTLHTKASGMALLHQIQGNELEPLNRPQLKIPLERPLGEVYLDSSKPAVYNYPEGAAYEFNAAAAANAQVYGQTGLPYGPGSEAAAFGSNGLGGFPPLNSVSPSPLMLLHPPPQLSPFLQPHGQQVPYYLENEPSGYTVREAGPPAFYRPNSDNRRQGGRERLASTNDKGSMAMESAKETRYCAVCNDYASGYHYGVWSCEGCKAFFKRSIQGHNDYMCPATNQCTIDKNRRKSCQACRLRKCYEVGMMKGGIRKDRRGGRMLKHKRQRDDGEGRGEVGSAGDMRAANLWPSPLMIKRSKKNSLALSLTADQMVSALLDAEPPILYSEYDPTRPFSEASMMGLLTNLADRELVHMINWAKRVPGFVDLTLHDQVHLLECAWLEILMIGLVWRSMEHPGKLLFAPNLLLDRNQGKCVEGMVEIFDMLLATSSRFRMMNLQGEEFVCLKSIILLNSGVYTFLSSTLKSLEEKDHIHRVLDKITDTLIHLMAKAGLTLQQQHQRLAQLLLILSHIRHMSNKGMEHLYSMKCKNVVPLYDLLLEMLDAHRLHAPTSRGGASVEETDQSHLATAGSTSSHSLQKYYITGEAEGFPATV

Row | Compound | Potency [1] | Potency [2] | Potency [3] | Potency [4] | Potency [5] | Potency [6] | Potency [7] | Potency [8] | Potency [9] | Potency [10] | Potency [11] | Potency [12] | PLD induction [13] | Potency [14] | outcome [15] | Potency [16] | outcome [17] | Potency [18] | Potency [19] | Potency [13]
1 | C=CC[N+]1([C@H]2C[C@H]3[C@@H]4CC[C@H]5C[C@H](OC(C)=O)[C@@H](N6CCCCC6)C[C@]5(C)[C@H]4CC[C@]3(C)[C@H]2OC(=O)CC)CCCCC1 | inactive | inactive | inactive | inactive | inactive | inactive | inactive | inactive | inactive | inactive | inactive | inactive | -0.411% [at 7.66 µM] | inactive | inactive | inactive | inactive | – | – | –
2 | Cc1occc1S | inactive | inactive | – | inactive | inactive | inactive | inactive | inactive | inactive | inactive | inactive | inactive | – | inactive | – | inactive | inactive | inactive | inactive | –
3 | Cc1cccc(OCCOc2cccc(C)c2)c1 | inactive | inactive | inactive | – | inactive | inactive | – | inactive | inactive | inactive | – | inactive | – | inactive | inactive | inactive | inactive | – | inactive | –
4 | C=Cc1c(C)c2cc3[nH]c(cc4nc(cc5nc(cc1[nH]2)C(C)=C5CCC(=O)O)C(CCC(=O)O)=C4C)c(C)c3C=C | inactive | inactive | inactive | – | inactive | inactive | inactive | inactive | inactive | – | – | inactive | – | inactive | – | 13.3 µM (active) | inactive | – | 23.7 µM (active) | inactive
5 | O=C(O)C(c1ccc(Cl)cc1)c1ccc(Cl)cc1 | – | inactive | inactive | inactive | inactive | inactive | inactive | inactive | inactive | – | inactive | inactive | – | inactive | inactive | inactive | inactive | inactive | inactive | –
6 | CC(O)C1CCCCC1 (stereo not drawn) | – | inactive | inactive | inactive | inactive | inactive | inactive | inactive | inactive | inactive | inactive | – | – | inactive | inactive | inactive | inactive | inactive | inactive | –
7 | Oc1ccc2c(c1)OCO2 | inactive | inactive | inactive | – | inactive | inactive | inactive | inactive | inactive | inactive | inactive | inactive | – | inactive | inactive | inactive | inactive | – | inactive | –
8 | O=C(Cl)c1c(Cl)cccc1Cl | – | inactive | inactive | inactive | inactive | inactive | inactive | inactive | inactive | inactive | inactive | inactive | – | inactive | inactive | inactive | inactive | inactive | inactive | –
9 | COc1cc(C(C)(C)C)c(O)c(C(C)(C)C)c1 | 43.6 µM (active) | inactive | inactive | inactive | inactive | – | – | inactive | – | inactive | inactive | – | – | inactive | inactive | inactive | inactive | – | – | –
